According to PubChem BioAssay (NCI):
The panel holds about 83,000 compounds, 20% with a hit somewhere; the sample as a whole holds those more often.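 Cell lines were cultured in 96-well plates, exposed to a single compound concentration, and assessed for percent growth 48 hours later.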 A number with no mark means an inactive call. The source made the active and inactive calls. The calls were made as follows: active = growth percent below 10; inactive = the rest.

Each compound was assayed on MALME-3M melanoma (assay: NCI-60 one-dose screen, 48 h (100 = growth as untreated, 0 = no growth, -100 = all killed)). Conditions: 10 µM unless noted.
`O=C(O)c1c[nH]c2ccccc2c1=O` gave a growth of 91.9%.
With `CC(=O)N(C)N=Nc1ccc(C)cc1` the growth was 94.5%.
For `COc1ccc2c(Cl)cc(NC(=O)Nc3c(C)cccc3C)nc2c1`, the growth was -1.2% (active).
Work on `O=C(c1ccc(Cl)cc1)N1CCCCC1` yielded a growth of 109%.
With `CC(=O)NC(O)C(Cl)Cl` (stereo unspecified) the growth was 96.7%.
`CCC(/C=C\C(C)=O)CC` showed a growth of 98.4%.
With `CCOC(=O)C(COS(C)(=O)=O)(COS(C)(=O)=O)C(=O)OCC` the growth was 122%.
`CC(=O)N(CCCCCCN(C(C)=O)C(C)=O)C(C)=O` showed a growth of 107% [100 µM].
Compound `NNc1ncccn1` has a growth of 118%.
Compound `CC12CCC3c4ccc(O)cc4CCC3C1CCC2=O` (stereo unspecified) has a growth of 113%.
In the case of `Nc1cc2ccccc2c(O)c1O`, the growth is reported as -39% (active).
`S=c1nc(-c2ccccn2)c(-c2ccccn2)n[nH]1` gave a growth of 89.6%.
In the case of `CC(C)Sc1ncnc2nc[nH]c12`, the growth is reported as 109%.
With `Clc1cccc(Cl)c1C1CSc2ccccc2N=C1c1ccccc1` (stereo unspecified) the growth was 110%.

These compounds were tested on MDA-MB-231 breast in the same assay as above. Conditions: 10 µM unless noted.
In the case of `S=C(Sc1ccc(Cl)cc1)Sc1ccc(Cl)cc1`, the growth is reported as -29.5% (active).
Compound `O=C(O)CC1=CCCCC1` has a growth of 98%.
`O=C1C=C[C@H](O)[C@@]2(CO)O[C@@H]12` showed a growth of 105%.
Work on `O=C(O)C1CCCN1C(=O)OCc1ccccc1` (stereo unspecified) yielded a growth of 128%.
Work on `C=CC(C)(C)n1cc(C2=C(O)C(=O)C(c3cn(C(C)(C)C=C)c4ccccc34)=C(O)C2=O)c2ccccc21` yielded a growth of 92.6%.
In the case of `CCOC(=O)C(=O)CC(=O)c1ccccc1`, the growth is reported as 92.9%.
In the case of `O=Cc1ccc(F)cc1`, the growth is reported as 97.1%.
In the case of `CC1CC2C3CCC4=CC(=O)CCC4(C)C3CCC2(C)C1(O)C(=O)CO` (stereo unspecified), the growth is reported as 108%.
`Cc1ccc(S(=O)(=O)Oc2ccc3sc4c(CO)ccc(NCCN(C)C)c4c(=O)c3c2)cc1` was tested, and the growth was -90.7% [100 µM] (active).
Work on `O=C(OCC1CCCO1)c1ccc([N+](=O)[O-])cc1` (stereo unspecified) yielded a growth of 106%.
With `Nc1c(Br)cc(O)c2c1C(=O)c1ccccc1C2=O` the growth was 77.5%.
For `COc1ccc(Br)c2c1C(=O)CC2`, the growth was 106%.
With `CC(=O)N(C(C)=O)c1ccc(C)cc1` the growth was 102%.
In the case of `CC1(C)C2CCC1(C)C1(C2)OCCS1` (stereo unspecified), the growth is reported as 100%.
`O=c1n(CC2CO2)c(=O)n(CC2CO2)n1CC1CO1` (stereo unspecified) was tested, and the growth was 110%.
For `S=C=Nc1ccc2ccccc2c1`, the growth was 117%.
`O=C(O)c1c[nH]c2ccccc2c1=O` was tested, and the growth was 98.1%.
`Cc1[nH]n(-c2ccccc2)c(=O)c1C=NC(=S)C(N)=S` gave a growth of 98.9%.
`CC(=O)N(C)N=Nc1ccc(C)cc1` gave a growth of 102%.
Work on `COc1ccc2c(Cl)cc(NC(=O)Nc3c(C)cccc3C)nc2c1` yielded a growth of 62.7%.
For `O=C(c1ccc(Cl)cc1)N1CCCCC1`, the growth was 94.4%.
`CCC(/C=C\C(C)=O)CC` showed a growth of 103%.
With `CCOC(=O)C(COS(C)(=O)=O)(COS(C)(=O)=O)C(=O)OCC` the growth was 109%.
`CC(=O)NNC(=S)N/C=C/c1c(C)ccc([N+](=O)[O-])c1[N+](=O)[O-]` was tested, and the growth was 99.3%.
For `CC(=O)N(CCCCCCN(C(C)=O)C(C)=O)C(C)=O`, the growth was 98% [100 µM].
For `CC(=O)NCNC(C)=O`, the growth was 118%.
With `NNc1ncccn1` the growth was 100%.
With `CC12CCC3c4ccc(O)cc4CCC3C1CCC2=O` (stereo unspecified) the growth was 83.5%.
With `Nc1cc2ccccc2c(O)c1O` the growth was -19.9% (active).
`S=c1nc(-c2ccccn2)c(-c2ccccn2)n[nH]1` gave a growth of 118%.
`CC(C)Sc1ncnc2nc[nH]c12` was tested, and the growth was 105%.
`Clc1cccc(Cl)c1C1CSc2ccccc2N=C1c1ccccc1` (stereo unspecified) gave a growth of 70.5%.
